Consider 36 compounds from PubChem BioAssay.

In the assay the target is Calmodulin-1 (Homo sapiens) (UniProt P0DP23). Briefly: small molecules binding calmodulin-1 with EGTA – biochemical, small-molecule microarray, Cy5-labelled CALM1, profiling panel (AID 1111).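 Note: labelled calmodulin applied in Tris saline Tween buffer holding calcium plus EGTA and DTT.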 The settings on record: Cy5-CALM1 binding fluorescence, higher = more signal.
Consider `CCOC(=O)[C@H](Cc1ccccc1)NC(=O)CCC1CC(OC(=O)NCCc2ccc(F)cc2)CC2(CCCC(COC(=O)NCc3cccc(C(F)(F)F)c3)O2)O1` (stereo partly specified), for which the composite z-score is 1.43.
As to `C[C@H]1CC[C@@H](C(=O)O)N[C@@H]1c1ccc(C#Cc2ccccc2)cc1`, the composite z-score was 0.119.
With `C[C@H]1CC[C@H]2C(=O)OC(COc3ccc(C(C)(C)C)cc3)CN2[C@@H]1c1ccc(Br)cc1` (stereo partly specified) the figure was 0.464.
`OC[C@H]1O[C@H](C#Cc2ccccc2)C=C[C@@H]1O`: the composite z-score was -0.12.
Turning to `CC(C)(C)N1C(=O)[C@H]2[C@H]3[C@H](O)[C@H](O)CC(=NOC[C@@H](O)COCc4ccco4)[C@@H]3CC[C@H]2C1=O`, the composite z-score is -0.235.
As for `COC(=O)[C@H](C)NC(=O)CCC1CC(OC(=O)NCc2ccc3c(c2)OCO3)CC2(CCCC(COC(=O)NCc3ccccc3)O2)O1` (stereo partly specified), the figure is 0.202; as for `O=C1[C@H]2[C@H]3[C@H](O)[C@H](O)CC(=NOC[C@@H](O)COCc4ccco4)[C@@H]3CC[C@H]2C(=O)N1Cc1ccccc1`, -0.754; as for `COc1ccc(COC(=O)NN=C2C[C@@H](O)[C@@H](O)[C@@H]3[C@@H]4C(=O)N(C5CCCCC5)C(=O)[C@@H]4CC[C@@H]23)cc1`, -0.53.
The compound `CC(=O)OC[C@H]1O[C@@H](ON=C(C)CCN2CCCCc3nc(C)c(C)cc32)[C@H](OC(C)=O)[C@@H](OC(C)=O)[C@@H]1OC(C)=O` showed a composite z-score of -0.336.
For `CCOC(=O)[C@H](CC(C)C)NC(=O)CCC1CC(OC(=O)NCc2ccc3c(c2)OCO3)CC2(CCCC(COC(=O)NCCOC)O2)O1` (stereo partly specified), the composite z-score came out at 0.221.
Regarding `CO[C@H]1COC(=O)[C@H](C)COC(=O)[C@@H](OCc2ccccc2)C=C[C@@H]1C`, the composite z-score was -0.46.
With `CCOC(=O)[C@H](Cc1ccccc1)NC(=O)CCC1CC(OC(=O)NCc2cccc3ccccc23)CC2(CCCC(COC(=O)NCCOc3ccccc3)O2)O1` (stereo partly specified) the figure was 0.653.
With `CCc1cc2c(nc1CC)CCN(CCC(C)=NOC[C@@H](C)[C@H](OCc1ccccc1)C(C)C)C2` the figure was -1.3; with `O=C1CCCC=C1C(O)C1CCCCC1` (stereo unspecified), -0.583.
Compound `CC(C)=CCCC(C)=CCON=C1C[C@@H](O)[C@@H](O)[C@@H]2[C@@H]3C(=O)N(Cc4ccc5c(c4)OCO5)C(=O)[C@@H]3CC[C@@H]12` showed a composite z-score of 0.359.
The compound `CC(C)=CCCC(C)=CCON=C1[C@H]2CCn3c(=O)n(-c4ccccc4)c(=O)n3[C@H]2[C@H](O)[C@@H]2O[C@H]12` yielded a composite z-score of -0.198.
For `C=CCOCC1CN2[C@@H](CC[C@@H](C)[C@@H]2c2ccc(Br)cc2)C(=O)O1` (stereo partly specified), the composite z-score is -0.457.
For the compound `CCCC[C@H]1CN2[C@@H](CC[C@@H](C)[C@@H]2c2ccc(Br)cc2)C(=O)O1`, the composite z-score is 0.849.
Take `CC(C)CON=C1[C@H]2CCn3c(=O)n(C)c(=O)n3[C@H]2[C@H](O)[C@@H]2O[C@H]12`: the composite z-score was -0.0875.
`O=C1C=C[C@@H](O)[C@@H]2[C@@H]3C(=O)N(c4cccc(Oc5ccccc5)c4)C(=O)[C@@H]3CC[C@@H]12` showed a composite z-score of -0.203.
On to `Cc1cc(C)c(-c2cc([C@H](C)ON=C[C@@H](C)[C@H](OCc3ccccc3)C(C)C)on2)c(C)c1`, for which the composite z-score was -0.27.
Compound `C[C@@H]1C=CCC(=O)OC[C@H](C)C(=O)N[C@@H](Cc2ccccc2)C(=O)OC1` yielded a composite z-score of -0.273.
In turn, `CCOC(=O)NN=C1C[C@@H](O)[C@@H](O)[C@@H]2[C@@H]3C(=O)N(C[C@@H]4CCCO4)C(=O)[C@@H]3CC[C@H]12` yielded a composite z-score of -0.47.
`COc1ccc(-c2cnnc(CCCn3ccnc3-c3ccccc3)n2)cc1` gave a composite z-score of 0.212.
With `CCOC(=O)[C@H](Cc1ccccc1)NC(=O)CCC1CC(OC(=O)NCc2ccc3c(c2)OCO3)CC2(CCCC(COC(=O)NCCc3ccc(Cl)cc3)O2)O1` (stereo partly specified), the composite z-score was 0.534.
In the case of `CCO[C@H](c1cc(OC)cc([N+](=O)[O-])c1OC)[C@H](C)[C@@H](OC)[C@H](C)C=CCC(=O)OC`, the composite z-score worked out at 0.379.
As for `CCN(CC)CC(O)CN1CCCCc2nc(C)c(C)cc21` (stereo unspecified), the composite z-score is -0.397.
For the compound `O=C1CCCC=C1C(O)c1ccc([N+](=O)[O-])cc1` (stereo unspecified), the composite z-score was -0.79.
In turn, `CCOC(=O)[C@H](Cc1ccccc1)NC(=O)CCC1CC(OC(=O)NCCc2ccc(F)cc2)CC2(CCCC(COC(=O)NCCOc3ccccc3)O2)O1` (stereo partly specified) returned a composite z-score of 0.483.
As for `COC(=O)[C@H](Cc1ccccc1)NC(=O)[C@@H](C)CO`, the figure is -0.597; as for `CCOC(=O)CCN1C(=O)[C@H]2[C@H]3[C@H](O)[C@H](O)CC(=NOCC=C(C)CCC=C(C)C)[C@H]3CC[C@H]2C1=O`, -0.38.
With `O=C1[C@H]2[C@H]3[C@H](O)[C@H](O)CC(=NO[C@@H]4O[C@H](CO)[C@@H](O)[C@H](O)[C@H]4O)[C@H]3CC[C@H]2C(=O)N1c1ccc(F)cc1F` the figure was -0.466.
`O=C1[C@H]2[C@H]3[C@H](O)[C@H](O)CC(=NOCc4ccccc4)[C@@H]3CC[C@H]2C(=O)N1c1cccc(Oc2ccccc2)c1` gave a composite z-score of -0.0299.
`O=C1C2=CC[C@H]3C(=O)N(C[C@@H]4CCCO4)C(=O)[C@H]3[C@H]2[C@H](O)[C@@H]2O[C@H]12` returned a composite z-score of -0.248.
`CCOC(=O)[C@H](CC(C)C)NC(=O)CCC1CC(OC(=O)NCc2ccc3c(c2)OCO3)CC2(CCCC(COC(=O)NCc3ccccc3)O2)O1` (stereo partly specified): the composite z-score was found to be 0.562.
Consider `CON=C(C)CCN1CCCc2nc(C)c(C)cc21`, for which the composite z-score was -0.209.
